Assay in all cases: NCI-60 one-dose screen, 48 h (100 = growth as untreated, 0 = no growth, -100 = all killed)
Conditions in all cases: 10 µM

The test system of test [1] is DU-145 prostate.
For test [2], the system named is K-562 leukemia.
The test system of test [3] is MALME-3M melanoma.
For test [4], the system named is MDA-MB-231 breast.
For test [5], the system named is RXF 393 renal.
The subject of test [6] is SF-268 CNS.
Test [7] has as its system SF-295 CNS.
The test system of test [8] is SF-539 CNS.
Test [9] relates to UACC-257 melanoma.
The test system of test [10] is M14 melanoma.
The test system of test [11] is HCT-15 colon.
The test system of test [12] is HT29 colon.
The subject of test [13] is SNB-75 CNS.
Test [14] deals with SNB-19 CNS.
Test [15] relates to U251 CNS.
For test [16], the system named is PC-3 prostate.
Test [17] deals with SK-MEL-5 melanoma.
In test [18] the test system is UACC-62 melanoma.
In test [19] the test system is LOX IMVI melanoma.
Test [20] concerns SK-MEL-28 melanoma.

Here are results for eight molecules from PubChem BioAssay (NCI).

This is part of a sample that, as a whole, favours compounds with a hit. Of some 83,000 tested, about 20% had one in any assay.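 Step 1: grow cells in 96-well plates. Step 2: add test compound at a single concentration. Step 3: incubate 48 h. Step 4: record percent growth.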 Values without a mark were called inactive. Activity calls are given as the source filed them. Rule for the calls: active = growth percent below 10; inactive = the rest.

On to `CCCCCCCCCCN=C(c1ccc(N(C)C)cc1)c1ccc(N(C)C)cc1`, for which the growth in [1] is 28.5%; in test [2], 10.1%; in test [3], 62%; in test [4], 49.5%; in test [5] it was 3.59% (active); in test [6], 57.5%. Further, the growth in [7] is 14%; in test [8], 10.9%; in [9], 28.3%; in [10], -18% (active); in test [11] it was 12.9%; in [12] it was 9.42% (active). The growth is 33.1% in [13]; 31.8% in test [14]; 21.3% in test [15]; 30.7% in test [16]; 0.192% (active) in test [17]; 31.7% in [18]. Moreover, the growth was 42.1% in test [19] and 59.7% in [20].

For `O=NN(CC(=O)N/N=C/C=C\c1ccccc1)CC(=O)N/N=C/C=C/c1ccccc1`, the growth was 109% in test [1]; 96.9% in [2]; 90.6% in test [3]; 89.2% in test [4]; 71.3% in [5]; 88% in test [6]. In addition, the growth is 106% in test [7]; 92.3% in test [8]; 98.8% in [9]; 97.5% in [10]; 94% in [11]; 110% in test [12]. In addition, the growth was 72.9% in test [13]; 92.5% in test [14]; 89% in [15]; 85.2% in test [16]; 84.9% in test [17]; 101% in [18]. Besides, the growth was 87.6% in [19] and 99.4% in [20].

On to `Fc1ccc(Nc2ccnc(N3CCN(c4ccnc5cc(Cl)ccc45)CC3)n2)cc1`, for which the growth in [1] is 77%; in test [2], 16%; in test [3], 52.9%; in test [4], 56%; in test [5], 66.7%; in test [6], 72.4%. Moreover, the growth in test [7] is 39.6%; in [8] it was 51.4%; in test [9], 61.1%; in test [10], 43.4%; in test [11] it was 38.4%; in [12] it was 22.3%. Besides, the growth is 74.2% in [13]; 65.7% in [14]; 47% in test [15]; 23% in [16]; 26% in [17]; 45.3% in test [18]. Further, the growth is 49.8% in test [19] and 81% in test [20].

In the case of `CCCCC(CC#N)(CCC)CCC`, the growth was 108% in test [1]; 101% in test [2]; 82.7% in [3]; 126% in [4]; 126% in test [5]; 101% in [6]. Besides, the growth in test [7] is 96.7%; in test [8], 100%; in [9], 110%; in test [10], 97.4%; in [11] it was 99%; in test [12] it was 99%. Further, the growth in test [13] was 80.6%; in test [14] it was 106%; in test [15], 102%; in [16] it was 99.2%; in test [17], 106%; in [18] it was 118%. The growth in [19] was 92.1%; in test [20] it was 99.6%.

Turning to `O=C(NCCCl)c1cc(Cl)cc(Cl)c1`, the growth in [1] was 111%; in test [2], 101%; in [3], 97.8%; in test [4] it was 121%; in [5], 114%; in test [6], 112%. Also, the growth in test [7] is 92.4%; in test [8], 101%; in test [9], 91.8%; in [10], 116%; in test [11], 97.1%; in [12] it was 107%. In addition, the growth in test [13] is 76.8%; in test [14], 108%; in test [15], 98.7%; in test [16] it was 93.2%; in [17], 101%; in test [18], 94.9%. The values for the growth in [19] and in [20] were 102% and 103%, respectively.

Take `CCNC1(NC#N)CCCCC1`: the growth in [1] was 123%; in test [2], 115%; in test [3], 113%; in [4] it was 107%; in test [5], 108%; in [6], 112%. Also, the growth is 97.7% in test [7]; 105% in test [8]; 85.1% in test [9]; 99% in test [10]; 98.8% in test [11]; 123% in test [12]. For the same molecule, the growth in test [13] was 91.2%; in test [14] it was 110%; in test [15], 98.9%; in test [17], 96.8%; in test [18], 105%; in [19], 104%. In addition, the growth in test [20] was 103%.

In the case of `C#CCNCCN1C(=O)c2ccc3c4c(ccc(c24)C1=O)C(=O)N(CCNCC#C)C3=O`, the growth was 54.7% in test [1]; 25% in test [2]; -12.9% (active) in test [3]; 58% in test [4]; 52.1% in test [5]; 47.9% in test [6]. The growth is 27% in [7]; 47.7% in test [8]; 14.4% in test [9]; 32.6% in [10]; 19.5% in test [11]; 2.13% (active) in test [12]. Also, the growth in test [13] was 75.4%; in [14], 46%; in test [15], 29.5%; in [17], -81.3% (active); in [18] it was 16.7%; in [19], -3.21% (active). Moreover, in [20], the growth was 83.9%.

Consider `COCc1cc2c(cc1Br)OCO2`, for which the growth is 112% in [1]; 107% in test [2]; 98.6% in test [3]; 110% in [4]; 107% in test [5]; 100% in [6]. Further, the growth in test [7] was 99.1%; in test [8], 95.5%; in test [9], 101%; in test [10], 100%; in test [11], 100%; in [12] it was 106%. In addition, the growth in test [13] was 87.1%; in test [14] it was 105%; in test [15], 99.1%; in test [16], 86.8%; in test [17], 107%; in [18] it was 100%. Besides, the growth was 95.6% in [19] and 99.1% in test [20].
